Compound activity deposited in PubChem BioAssay by National Center for Advancing Translational Sciences (NCATS).
Most compounds without a hit are left out; they make up all but 6.6% or so of the library.
KB-V1 MDR tox: kills drug-selected multidrug resistant KB-V1 cells | KB-V1 MDR cells viability, CellTiter-Glo, 72 h | Potency, µM (doses to about 46.1 µM), usual class: cytotoxic | actives 3.4% (n = 400,000); note: % is set by controls: 0 for no effect and ±100 for the full control effect; nearly all actives have a fitted effect of over 60% in size
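KB-V1 cells (P-gp-expressing MDR subline of KB-3-1) in phenol-red-free DMEM with 10% FBS were exposed to library compounds over a concentration series for 72 h at 37 degrees C. Viability read by CellTiter-Glo luminescence; concentration-effect curves fitted after normalization.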
HT1080NT lethal: kills 2HG-producing HT-1080-NT fibrosarcoma cells | HT-1080-NT fibrosarcoma viability, CellTiter-Glo ATP luminescence, 48 h | Potency, µM (doses to about 46.1 µM), for inactives: at the highest dose activity, negative = less viability, most hits filed as cytotoxic | actives 1.6% (n = 360,000) | AID 686970;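 note: NT is the 2HG producing partner of a matched IDH1 knockdown line; 0% = DMSO-treated cells and -100% = media-only wells without cells; nearly all actives have a fitted effect of over 55% in size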
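Viability by CellTiter-Glo luminescence after 48 h compound exposure at 37C of HT-1080-NT cells (750/well, RPMI, 5% FBS). % activity scaled between DMSO wells and medium-only wells, then curve-fitted and categorized by curve class.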
TGFb SMAD3 inh: TGF-b pathway inhibition; HepG2 CAGA-GFP TGF-b/SMAD3 reporter, GFP fluorescence, 18 h; TGF-beta stimulated, 500 pg/mL final; Potency, µM (highest dose often 46.1 µM), for the others: at the top dose activity, negative = inhibition, hits mostly inhibitors; actives 1.2% (n = 410,000); AID 588855; note: % is set by controls: 0 for no effect and ±100 for the full control effect; nearly all actives have a fitted effect of over 65% in size
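HEPG2 CAGA-GFP cells (1000/well, DMEM with 1% FBS) were pre-incubated 2 h at 37 degrees C, given compound by pin tool, then stimulated with TGF-beta at 500 pg/mL final for 18 h before per-cell GFP fluorescence imaging.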
HepG2 tox: HepG2 cytotoxicity, counter-screen for TGF-b inhibitors. HepG2 CAGA-GFP viability, ATP luminescence, 18 h. Potency, µM (highest dose often 46.1 µM), without a hit: top-dose activity change, negative = cytotoxicity, usual class: cytotoxic. AID 588856. actives 0.76% (n = 410,000)
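CellTiter-Glo luminescence gave cytotoxicity after 18 hours at 37 degrees C. The cells were HepG2 CAGA-GFP in 1% FBS DMEM, stimulated with 500 pg/mL TGF-beta after compound addition. %Activity was normalised to no-cell wells (complete cell-killing) and DMSO (no toxicity), and curves were fitted and classified.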
HT1080 IDH1KD tx: toxicity to HT-1080 IDH1 knockdown cells (counter line). HT-1080 IDH1 knockdown viability, ATP luminescence, 48 h. Potency, µM (titrated, usually from 46.1 µM), for inactives: top-dose activity, negative = toxicity, hits mostly cytotoxic. actives 2% (n = 360,000). AID 686971;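 note: 0% = DMSO wells and -100% = cell-free medium wells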
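Assay cells: HT-1080 with IDH1 knockdown, 750 per well, RPMI/5% FBS. Exposure: 48 h at 37 °C following 2 h pre-incubation. Read: CellTiter-Glo luminescence; fitted concentration-response, curve class assigned.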
KB-3-1 cytotox: KB-3-1 parental cell cytotoxicity. KB-3-1 viability, CellTiter-Glo ATP luminescence, 72 h. Potency, µM (titrated, usually from 46.1 µM), most hits filed as cytotoxic. actives 1.4% (n = 400,000); note: % is set by controls: 0 for no effect and ±100 for the full control effect; nearly all actives have a fitted effect of over 60% in size
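Parental KB-3-1 viability, qHTS format: 72 h compound exposure, 37 °C; CellTiter-Glo; media-only wells and DMSO plates as controls; concentration-effect fits on corrected data.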
Numbers without * were called inactive; i = inactive; u = inconclusive; x = no result shown; ! = not confirmed by another sample. Calls come from the whole dose curve; as a rule, active = well fitted curve in the direction sought with a large enough effect; inconclusive = small, poorly fitted or top-dose-only effect, or another doubt; inactive = no such curve, though single readings can be large; an effect the other way counts as inactive or inconclusive. Potency is the fitted concentration of half-maximal effect.

SMILES	KB-V1 MDR tox	HT1080NT lethal	TGFb SMAD3 inh	HepG2 tox	HT1080 IDH1KD tx	KB-3-1 cytotox
CCN(C(=O)CSc1nc2nc(C)cc(C)n2n1)c1cccc(C)c1	23µM*	2%	-12%	-41%	-3%	i
CCCN(c1ccccc1F)S(=O)(=O)c1ccc2c(c1)C(C)(C)C(=O)N2C	i	x	17%	-29%	x	i
COc1ccccc1Nc1c2ccccc2nc2ccccc12	15µM*	16µM*	u	-28%	u	u
O=C1C(Cc2ccccc2)NC(=S)N1Cc1ccccc1 (configuration not stated)	i	-3%	-4%	-6%	1%	i
COc1ccc(OC)c(/C=C/C(=O)N2CCN(S(=O)(=O)c3ccc(C)cc3C)CC2)c1	3.7µM*	-2%	u	1%	-2%	u
O=C(c1ccccc1-c1ccccc1)N1CCN(c2ccccn2)CC1	2.6µM*	5.8µM*	-26%	-47%	6.5µM*	2.6µM*
COc1ccccc1NC(=O)c1c(C)cc(C)nc1SCC(=O)Nc1ccc(C)cc1	i	x	u	-16%	x	i
C=CCNC(=O)C1CC1(c1ccc(C)cc1)c1ccc(C)cc1 (configuration not stated)	u	-1%	18%	1%	-25%	i
C[n+]1c2n(c3ccccc31)N=C(c1ccc(-c3ccccc3)cc1)CS2	i	u	u	-5%	u	i
COc1cc(CNCCc2c[nH]c3ccccc23)cc(Cl)c1OCC(N)=O	i	-21%	-10%	-27%	-12%	i
COc1ccc(-c2ccc(CCC(=O)O)n2CC(=O)Nc2cccc(Cl)c2C)cc1	i	x	-17%	-3%	x	i
CCOC(=O)c1c(Nc2cccc(C)c2)nnc(-c2ccccc2)c1-c1ccccc1	u	x	u	-16%	x	16µM*
O=C(CNS(=O)(=O)Cc1ccccc1)NCc1ccccc1	i	21%	-1%	7%	18%	i
CCN(CC(=O)Nc1ccccc1OC)C(=O)COc1ccc2ccccc2c1	15µM*	5%	5%	-3%	13%	i
COc1ccc(C(=O)NC(C(=O)N2CCc3ccccc32)C(C)C)cc1 (configuration not stated)	8.2µM*	1%	8%	20%	3%	i
COc1ccc(-c2cccc(NS(=O)(=O)c3ccc(C)s3)c2)nn1	i	x	u	-25%	x	i
O=C(CCc1nc2ccccc2c(=O)[nH]1)NCCN1C(=O)S/C(=C\c2ccc(OC(F)F)cc2)C1=O	i	-17%	4%	10µM*	u	i
Fc1ccc2c(c1)C(c1ccc(N3CCOCC3)cc1)=NNC(c1cccs1)=N2	10µM*	-21%	-3%	-7%	-29%	u
CCCCN(CCCC)CCNC(=O)Cn1nc(CC)n2c(cc3sc(C)cc32)c1=O	x	x	0%	-10%	x	x
Cn1c(-c2ccccc2)c(CCO)c2ccccc21	i	-3%	-8%	-37%	-5%	u
CCc1ccc(C2CC(=O)c3c([nH]c(C(=O)OCCOc4ccccc4)c3C)C2)cc1 (configuration not stated)	x	x	-33%	-16%	x	x
O=C(Cc1ccc(F)cc1)NCCc1csc2nc(-c3ccc(Cl)cc3)nn12	i	x	u	-16%	x	i
CCS(=O)(=O)N1Cc2ccccc2CC1C(=O)Nc1nc2c(C)cccc2s1 (configuration not stated)	2.9µM*	-12%	0%	-12%	-27%	i
C=CCn1c(SCc2c(C)noc2C)nc2ccccc2c1=O	u	0.56µM*	6%	-9%	0.32µM*	u
O=C(Nc1ccccc1O)c1c(O)c2c([nH]c1=O)CCCC2	i	u	13µM*	-57%	u	i
SMILES	KB-V1 MDR tox	HT1080NT lethal	TGFb SMAD3 inh	HepG2 tox	HT1080 IDH1KD tx	KB-3-1 cytotox
O=C(Nc1ccccc1-c1nnc(SCc2ccccc2Cl)o1)c1ccccc1	15µM*	-10%	3%	-6%	-6%	i
CCCCCc1c(C)nc(N2CCc3ccccc32)[nH]c1=O	3.3µM*	6%	10%	7%	3%	u
CN(C)S(=O)(=O)c1ccc(C(=O)N2CC(=O)Nc3ccc(Br)cc3C2c2ccc(F)cc2)cc1 (configuration not stated)	i	x	-30%	-9%	x	i
CCOc1ccc(Cl)cc1C1=CC(=O)C[C@H](c2ccc(OC)cc2)C1	4.6µM*	2.1µM*	u	-16%	4.1µM*	u
CCOc1ccc(S(=O)(=O)N(C)c2ccc(OCC(=O)Nc3nc4ccccc4s3)cc2)cc1	u	-11%	u	-29%	6.5µM*	u
CN=c1scc(-c2ccc(F)cc2)n1/N=C/c1ccc(O)c(O)c1	i	u	u	-6%	8.2µM*	u
O=[N+]([O-])c1cccc(N/N=C/c2cc([N+](=O)[O-])ccc2O)c1	i	23µM*	-3%	1%	15µM*	i
COc1ccc2ncnc(NCC3CCCO3)c2c1-c1ccc2c(c1)OCO2 (configuration not stated)	i	x	x	x	x	i
Cc1oc2c(c1C(=O)c1ccc(Cl)cc1)C(=O)C(=O)c1ccccc1-2	16µM*	-5%	-7%	10%	-7%	u
Cc1ccc2nc(-c3ccco3)c(Cc3ccccc3)n2c1	u	u	u	-15%	23µM*	i
CC(C)(C)c1nnc(NC(=O)Cc2ccccc2[N+](=O)[O-])s1	u	-5%	5%	-30%	0%	u
CC(=O)Nc1ccc(CN(C)c2c(C)nc3ccc(C(=O)N4CCN(C(C)=O)CC4)cn23)cc1	i	24%	9%	-37%	-1%	i
CC[C@@H](C(=O)[C@@H](C)[C@@H](O)[C@H](C)CCc1ccc(C)c(O)c1C(=O)O)[C@H]1O[C@](CC)([C@H]2CC[C@](O)(CC)[C@H](C)O2)C[C@@H]1C	u	1.6µM*	10µM*	-101%	6.5µM*	u
COc1ccccc1CNS(=O)(=O)c1cc(C(=O)N(C)Cc2cccnc2)c(Cl)cc1Cl	5.2µM*	1%	-14%	-5%	-10%	u
CCc1ccc(NC(=O)C(=O)NCCc2sc(-c3ccc(C)cc3)nc2C)cc1	i	x	4%	3%	x	i
Cc1ccc(-c2nc(Nc3cccc(O)c3)c3ccccc3n2)cc1	i	u	u	-71%	-28%	i
